# In PubChem BioAssay (Tox21):
# Values joined by “and” are separate entries in the source; they are usually repeats but may differ in a detail not shown here. Equal values may be shown once. Records with an inconclusive call do not appear. A call without a number means that no potency is given here. Some structures have more than one record in an assay (separate samples or runs), and their calls can disagree. Active and inactive are the calls of the source. Unless noted, calls follow the shape of the dose curve; as a rule, active = well fitted curve in the direction sought with a large enough effect in the repeat runs; inconclusive = weak or mixed curves; inactive = no such curve, though single readings can be large; an effect the other way counts as inactive or inconclusive.
# Tests used:
# [1] = qHTS assay to identify small molecule agonists of the estrogen receptor alpha (ER-alpha) signaling pathway in the presence of an antagonist - cell viability counter screen (AID 1259386); also: nearly all actives have a fitted effect of over 30% in size; also: potency is read from the fitted curve at half-maximal effect
# Procedure, shortened: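 Compounds tested at 15 concentrations for 22 h at 37C alongside 10.0nM (final) ICI-182,780 antagonist, in VM7Luc4E2 cells grown in phenol red-free, charcoal-stripped medium. Viability read by CellTiter-Fluor fluorescence after 1 h reagent incubation.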
# [2] = biological target: Progesterone receptor (Homo sapiens) (UniProt P06401); experiment: qHTS assay to identify small molecule agonists of the progesterone receptor (PR) signaling pathway (AID 1346784; calls by dose curve; also: nearly all actives have a fitted effect of over 30% in size)
# Procedure, shortened: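 Seed PR-UAS-bla HEK 293T cells (2% charcoal-stripped FBS), incubate 6 hr at 37C; add compounds in DMSO, 16 hr at 37C; add LiveBLAzer B/G substrate, 2 hr RT; read fluorescence intensity.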
# [3] = biological target: Progesterone receptor (Homo sapiens) (UniProt P06401); experiment: qHTS assay to identify small molecule antagonists of the progesterone receptor (PR) signaling pathway (AID 1346795; active = well fitted inhibition curve with a large enough effect in the signal ratio in the repeat runs, not every such curve was filed as active; the % refers to the signal ratio; also: potency is read from the fitted curve at half-maximal effect)
# Procedure, shortened: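 Screening used a GripTite HEK293T line with PR-responsive UAS-beta-lactamase. Cells were challenged with compound in the presence of 1 nM R5020 final for 16 hr at 37C; B/G FRET substrate, 2 hr room temperature, fluorescence.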
# [4] = qHTS assay to identify small molecule antagonists of the progesterone receptor (PR) signaling pathway - cell viability counter screen (AID 1346798); also: series mostly up to about 92 µM; nearly all actives have a fitted effect of over 50% in size
# Procedure, shortened: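 Measures cytotoxicity in parallel with the PR antagonist reporter read: HEK293T PR-UAS-bla cells get compound and R5020 for 16 hr, and remaining viable cells are quantified by CellTiter-Glo luminescence.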
# [5] = qHTS assay to identify small molecule antagonists of the TGF-beta/Smad signaling pathway - cell viability counter screen (AID 1346824); also: nearly all actives have a fitted effect of over 50% in size
# Procedure, shortened: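 SBE-bla HEK 293T cells, incubated overnight, then compound plus 0.25 ng/mL TGF-beta1 (stock added) for 5 hr at 37 C. Viability was read in the same wells by CellTiter-Glo luminescence after 30 min at room temperature.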
# [6] = qHTS assay to identify small molecule agonists of the TGF-beta/Smad signaling pathway - cell viability counter screen (AID 1346829); also: top concentration of the series differs between compounds; nearly all actives have a fitted effect of over 45% in size
# Procedure, shortened: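 In parallel with the Smad reporter read, viability of HEK 293T cells stably carrying SBE-bla is quantified by ATP luminescence following 5 hr compound treatment.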
# [7] = qHTS assay to identify small molecule agonists of the TGF-beta/Smad signaling pathway (AID 1346859; active = well fitted activation curve with a large enough effect in the signal ratio in the repeat runs, not every such curve was filed as active; the % refers to the signal ratio; also: series mostly up to about 77 µM)
# Procedure, shortened: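 Beta-lactamase reporter activity downstream of Smad binding elements was measured in stably transfected HEK 293T cells; compounds were incubated for 5 hr, substrate for 2 hr at room temperature.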
# [8] = Human pregnane X receptor (PXR) small molecule agonists, qHTS cell viability counter screen (AID 1346977); also: nearly all actives have a fitted effect of over 50% in size
# Procedure, shortened: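 After a 5hr pre-incubation, PXR-Luc HepG2 cells received compounds plus positive control in DMSO and were kept 24hr at 37C. Cell viability was quantified by fluorescence from CellTiter-Fluor added for the final hour.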
# [9] = Caspase-3/7 induction in HepG2 cells by small molecules, qHTS assay (AID 1346978); also: nearly all actives have a fitted effect of over 15% in size
# Procedure, shortened: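 Wild-type HepG2 cells, 2,000/well, settled 5 hr at 37 C and 5% CO2, then compound-treated for 17 hr; caspase-3/7 activity read by luminescent Caspase-Glo 3/7 after 30 min at room temperature.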
# [10] = Caspase-3/7 induction in CHO-K1 cells by small molecules, qHTS cell viability counter screen (AID 1346979); also: nearly all actives have a fitted effect of over 35% in size; also: potency is read from the fitted curve at half-maximal effect
# Procedure, shortened: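 Multiplexed with Caspase-Glo 3/7 in CHO-K1 cells, this counter screen added CellTiter-Fluor after 16hr of compound exposure and recorded fluorescence 1hr later.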
# [11] = Caspase-3/7 induction in CHO-K1 cells by small molecules, qHTS assay (AID 1346980); also: nearly all actives have a fitted effect of over 15% in size
# Procedure, shortened: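 Wild-type CHO-K1 cells exposed to compounds for 17hr at 37 C, 5% CO2. Caspase-3/7 activity then measured by Caspase-Glo 3/7 luminescence after 30min at room temperature.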
# [12] = Caspase-3/7 induction in HepG2 cells by small molecules, qHTS cell viability counter screen (AID 1346981); also: nearly all actives have a fitted effect of over 30% in size; also: potency is read from the fitted curve at half-maximal effect
# Procedure, shortened: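 CellTiter-Fluor fluorescence measured viability in the same wells used for Caspase-Glo 3/7. HepG2 (wild type) at 2,000 cells/well were pre-incubated 5 hr, dosed, and given reagent at 16 hr, with 1 hr further at 37C.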
# [13] = qHTS assay to identify small molecule agonists of the progesterone receptor (PR) signaling pathway - cell viability counter screen (AID 1346799; calls by dose curve; also: nearly all actives have a fitted effect of over 45% in size)
# Procedure, shortened: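 Using the same plates as the PR reporter screen, HEK293T PR-UAS-bla cells received compounds for 16 hr at 37C and were then lysed with CellTiter-Glo; luminescence was read 30 min later at room temperature.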
# [14] = biological target: Nuclear receptor subfamily 1 group I member 2 (Homo sapiens) (UniProt O75469); experiment: Human pregnane X receptor (PXR) small molecule agonists, qHTS assay (AID 1346982); also: nearly all actives have a fitted effect of over 35% in size; also: potency is read from the fitted curve at half-maximal effect
# Procedure, shortened: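 Agonist mode: luminescence from ONE-Glo after 24 h compound exposure at 37C in HepG2 cells carrying hPXR-responsive CYP3A4 luciferase, plated in charcoal-stripped serum medium 5 h beforehand.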
# [15] = biological target: Acetylcholinesterase (Homo sapiens) (UniProt P22303); experiment: Acetylcholinesterase (AChE) small molecule antagonists: colormetric cell-based qHTS assay (AID 1347395; calls by dose curve; also: nearly all actives have a fitted effect of over 30% in size)
# Procedure, shortened: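 In this cell-based qHTS, attached SH-SY5Y cells were treated with test chemicals for 30 min, after which acetylthiocholine hydrolysis was followed by DTNB colour development over 90 min at 37 C.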
# [16] = biological target: Thyrotropin-releasing hormone receptor (Homo sapiens) (UniProt P34981); experiment: qHTS assay to identify small molecule antagonists of the thyrotropin-releasing hormone receptor (TRHR) signaling pathway (AID 1346877; active = well fitted inhibition curve with a large enough effect in the repeat runs, not every such curve was filed as active; also: series mostly up to about 51 µM)
# Procedure, shortened: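 Antagonist mode: after a 5 min room-temperature compound exposure, cells were stimulated with 1 nM (final) TRH. Dye-loaded TRHR-HEK293 cells were used, and calcium-dependent fluorescence was followed for 3 min, with 15-point titrations run in triplicate.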
# [17] = biological target: Thyrotropin-releasing hormone receptor (Homo sapiens) (UniProt P34981); experiment: qHTS assay to identify small molecule agonists of the thyrotropin-releasing hormone receptor (TRHR) signaling pathway (AID 1346891; calls by dose curve;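 also: HEK293 cells expressing TRHR with calcium dye readout; series mostly up to about 58 µM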)
# Procedure, shortened: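 Overnight-plated (18 h, 37 °C, 5% CO2) TRHR-Hek293 cells; 2 h calcium dye at 37 °C; compound in DMSO; 3-min kinetic fluorescence read.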
# [18] = biological target: Nuclear receptor subfamily 1 group I member 2 (Rattus norvegicus) (UniProt Q9R1A7); experiment: Rat pregnane X receptor (rPXR) activation by small molecules, qHTS assay (AID 1346983); conditions: rPXR luciferase reporter cells, One-Glo luminescence, 24 h; max activation: stronger effect = higher value; also: nearly all actives have a fitted effect of over 20% in size
# Procedure, shortened: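 Cell-based rPXR activation assay: rPXR cells, 2,000 per well, rested 5hr at 37 C, then exposed to compounds in DMSO for 24 hr at 37 C. Luciferase activity read by One-Glo luminescence after 30 min at room temperature.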
# [19] = biological target: Nuclear receptor subfamily 1 group I member 2 (Homo sapiens) (UniProt O75469); experiment: CYP3A4 induction through human pregnane X receptor (PXR) by small molecules, qHTS assay (AID 1346984); also: nearly all actives have a fitted effect of over 40% in size
# Procedure, shortened: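 Read-out is luminescence after One-Glo addition, following a 3 hr, 37C incubation with Luciferin-IPA CYP3A4 substrate (3uM final). Before that, compounds were on DPX-2 cells (HepG2 co-transfected with PXR element plus CYP3A4-promoter luciferase) for 24 hr at 37C.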
# [20] = biological target: Nuclear receptor subfamily 1 group I member 2 (Homo sapiens) (UniProt O75469); experiment: Human pregnane X receptor (PXR) activation by small molecules, qHTS assay (AID 1346985); also: nearly all actives have a fitted effect of over 40% in size
# Procedure, shortened: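 DPX-2 cells (HepG2 co-transfected with a PXR response element and a CYP3A4-promoter luciferase construct) were seeded at 2,000 per well, rested 5 hr at 37C, then exposed to DMSO-dissolved compounds for 24 hr. Activation was read as luciferase luminescence.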
# Progesterone receptor (Homo sapiens), sequence (P06401 whole entry, looked up): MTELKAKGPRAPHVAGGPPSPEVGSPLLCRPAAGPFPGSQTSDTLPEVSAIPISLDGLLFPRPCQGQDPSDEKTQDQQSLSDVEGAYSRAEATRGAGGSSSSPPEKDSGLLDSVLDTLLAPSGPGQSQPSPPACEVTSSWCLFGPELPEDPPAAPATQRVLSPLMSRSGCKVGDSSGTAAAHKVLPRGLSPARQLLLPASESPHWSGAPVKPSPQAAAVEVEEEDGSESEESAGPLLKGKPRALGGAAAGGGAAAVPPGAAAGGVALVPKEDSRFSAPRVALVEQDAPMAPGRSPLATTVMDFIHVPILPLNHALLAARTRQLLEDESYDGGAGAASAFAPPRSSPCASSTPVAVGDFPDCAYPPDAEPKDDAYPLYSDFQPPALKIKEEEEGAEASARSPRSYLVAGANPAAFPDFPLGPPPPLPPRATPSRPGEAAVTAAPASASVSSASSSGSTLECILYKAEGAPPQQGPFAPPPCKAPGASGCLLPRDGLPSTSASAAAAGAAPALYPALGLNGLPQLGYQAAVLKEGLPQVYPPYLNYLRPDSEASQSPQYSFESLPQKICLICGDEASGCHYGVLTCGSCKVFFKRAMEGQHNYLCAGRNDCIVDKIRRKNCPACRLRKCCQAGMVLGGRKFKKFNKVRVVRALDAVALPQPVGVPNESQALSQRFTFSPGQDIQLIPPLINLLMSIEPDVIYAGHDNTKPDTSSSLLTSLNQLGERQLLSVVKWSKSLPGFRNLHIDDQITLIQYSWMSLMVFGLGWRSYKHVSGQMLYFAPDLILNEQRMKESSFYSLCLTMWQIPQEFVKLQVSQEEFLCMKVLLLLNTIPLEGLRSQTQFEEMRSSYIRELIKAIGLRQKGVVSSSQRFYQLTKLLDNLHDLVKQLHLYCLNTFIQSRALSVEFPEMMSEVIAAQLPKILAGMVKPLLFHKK
# Thyrotropin-releasing hormone receptor (Homo sapiens), sequence (P34981 whole entry, looked up): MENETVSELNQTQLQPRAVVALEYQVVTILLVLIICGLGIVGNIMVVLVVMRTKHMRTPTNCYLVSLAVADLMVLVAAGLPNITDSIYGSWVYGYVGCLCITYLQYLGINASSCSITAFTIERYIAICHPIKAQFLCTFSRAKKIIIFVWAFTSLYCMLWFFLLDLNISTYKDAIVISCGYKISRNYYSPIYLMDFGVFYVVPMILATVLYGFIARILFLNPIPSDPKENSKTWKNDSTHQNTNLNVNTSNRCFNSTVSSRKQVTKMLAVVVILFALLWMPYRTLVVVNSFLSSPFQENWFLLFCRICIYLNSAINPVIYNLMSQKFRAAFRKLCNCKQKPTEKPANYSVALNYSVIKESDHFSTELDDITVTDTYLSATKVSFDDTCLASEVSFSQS
# Acetylcholinesterase (Homo sapiens), sequence (P22303 whole entry, looked up): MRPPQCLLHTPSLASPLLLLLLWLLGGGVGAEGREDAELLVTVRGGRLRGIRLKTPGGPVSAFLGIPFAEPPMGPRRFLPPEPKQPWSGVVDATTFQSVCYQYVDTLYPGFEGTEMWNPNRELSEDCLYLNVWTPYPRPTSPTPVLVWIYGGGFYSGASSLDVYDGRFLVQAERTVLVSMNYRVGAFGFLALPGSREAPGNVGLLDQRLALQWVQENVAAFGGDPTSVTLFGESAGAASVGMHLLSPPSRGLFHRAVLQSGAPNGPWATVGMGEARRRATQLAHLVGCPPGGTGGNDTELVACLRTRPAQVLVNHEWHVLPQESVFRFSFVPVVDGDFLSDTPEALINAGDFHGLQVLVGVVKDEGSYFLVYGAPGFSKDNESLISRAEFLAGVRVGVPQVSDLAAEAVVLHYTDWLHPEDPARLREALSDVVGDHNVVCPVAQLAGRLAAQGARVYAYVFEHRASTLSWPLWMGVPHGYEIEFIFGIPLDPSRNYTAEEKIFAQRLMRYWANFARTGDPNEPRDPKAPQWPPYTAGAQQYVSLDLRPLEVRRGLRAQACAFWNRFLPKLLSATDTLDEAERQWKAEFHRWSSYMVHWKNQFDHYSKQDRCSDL
# Nuclear receptor subfamily 1 group I member 2 (Homo sapiens), sequence (O75469 whole entry, looked up): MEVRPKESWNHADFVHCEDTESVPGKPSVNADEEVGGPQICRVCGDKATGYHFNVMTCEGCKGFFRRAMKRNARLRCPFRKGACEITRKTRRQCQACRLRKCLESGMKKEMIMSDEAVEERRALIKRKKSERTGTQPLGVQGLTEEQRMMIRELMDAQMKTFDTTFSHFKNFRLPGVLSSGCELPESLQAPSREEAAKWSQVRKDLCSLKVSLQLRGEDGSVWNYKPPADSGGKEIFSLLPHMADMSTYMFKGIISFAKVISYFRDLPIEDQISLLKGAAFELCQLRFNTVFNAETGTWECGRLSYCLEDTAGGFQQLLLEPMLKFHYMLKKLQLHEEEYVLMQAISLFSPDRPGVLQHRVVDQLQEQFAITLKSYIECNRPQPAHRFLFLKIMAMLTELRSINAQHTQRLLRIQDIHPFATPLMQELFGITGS
# Nuclear receptor subfamily 1 group I member 2 (Rattus norvegicus), sequence (Q9R1A7 whole entry, looked up): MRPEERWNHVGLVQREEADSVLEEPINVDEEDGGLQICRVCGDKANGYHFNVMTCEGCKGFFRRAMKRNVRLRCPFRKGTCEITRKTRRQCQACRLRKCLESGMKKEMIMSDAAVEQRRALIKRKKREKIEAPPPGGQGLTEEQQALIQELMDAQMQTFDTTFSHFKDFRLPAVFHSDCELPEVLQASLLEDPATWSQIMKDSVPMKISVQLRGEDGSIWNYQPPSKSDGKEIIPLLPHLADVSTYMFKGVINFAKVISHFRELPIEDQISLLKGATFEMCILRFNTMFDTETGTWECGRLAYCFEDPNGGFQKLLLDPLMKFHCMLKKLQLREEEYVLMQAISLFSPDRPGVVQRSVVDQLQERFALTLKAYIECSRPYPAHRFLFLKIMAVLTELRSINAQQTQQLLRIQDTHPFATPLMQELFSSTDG
SMILES,Potency [1],Potency [2],Potency [3],Potency [4],Potency [5],Potency [6],outcome [7],Potency [8],outcome [9],Potency [10],outcome [11],Potency [12],outcome [13],Potency [14],Potency [15],outcome [16],outcome [17],max activation [18],Potency [19],Potency [20]
C=CC(=O)OCC(CC)CCCC (centres undefined),inactive,inactive,inactive,inactive,inactive,inactive,inactive,inactive,inactive,inactive,inactive,inactive,–,–,–,–,–,–,–,–
OCC(O)CCl (centres undefined),inactive,–,–,inactive,inactive,inactive,inactive,inactive,inactive,inactive,inactive,inactive,inactive,inactive,inactive,–,–,–,–,–
Cc1cccc(N)c1,inactive,inactive,inactive,inactive,inactive,inactive,inactive,inactive,–,inactive,inactive,inactive,–,54.6 µM (active) and inactive,inactive,inactive,inactive,–,–,–
Cc1cc(Cl)ccc1OC(C)C(=O)O (centres undefined),inactive,inactive,inactive,inactive,inactive,inactive,inactive,inactive,inactive,–,inactive,inactive,–,inactive,inactive,–,–,–,–,–
Cl[C@H]1OCCO[C@@H]1Cl,inactive,inactive,inactive,inactive,inactive,inactive,inactive,inactive,inactive,inactive,inactive,inactive,–,inactive,inactive,inactive,inactive,–,–,–
CN(C)C(=O)Nc1cccc(C(F)(F)F)c1,inactive,inactive,inactive,inactive,inactive,inactive,inactive,inactive,inactive,inactive,inactive,inactive,–,inactive,inactive,inactive,inactive,–,–,–
O=C/C=C/c1ccccc1,inactive,inactive,inactive,inactive,inactive,inactive,inactive,inactive,inactive,inactive,inactive,inactive,–,–,inactive,inactive,inactive,2.2% (inactive),inactive,inactive
C=C(C)C(=O)OCC(CC)CCCC (centres undefined),inactive,inactive,inactive,–,inactive,inactive,inactive,inactive,inactive,inactive,inactive,inactive,inactive,inactive,inactive,–,–,–,–,–
[N-]=[N+]=CC(=O)OC[C@H](N)C(=O)O,inactive,inactive,inactive,inactive,inactive,inactive,inactive,inactive,inactive,inactive,inactive,inactive,–,inactive,inactive,–,–,–,–,–
CC12CC1(C)C(=O)N(c1cc(Cl)cc(Cl)c1)C2=O (centres undefined),inactive,inactive,–,inactive,inactive,inactive,inactive,inactive,inactive,inactive,inactive,inactive,–,60.9 µM (active) and 24.3 µM (active),inactive,inactive,inactive,–,–,–
Nc1ncc([N+](=O)[O-])s1,54.9 µM (active) and inactive,inactive,inactive,inactive,inactive,inactive,inactive,inactive,inactive,30.9 µM (active) and inactive,inactive,54.9 µM (active) and inactive,–,inactive,inactive,–,–,–,–,–
OCc1ccco1,inactive,inactive,inactive,inactive,inactive,inactive,inactive,inactive,inactive,inactive,inactive,inactive,–,inactive,inactive,inactive,inactive,–,–,–
COc1cc(-c2ccc(N)c(OC)c2)ccc1N,inactive,inactive,48.8 µM (active) and 27.3 µM (active) and 46.3 µM (active),–,inactive,inactive,inactive,inactive,inactive,inactive and 58.3 µM (active),inactive,inactive and 46.3 µM (active),–,–,–,inactive,inactive,–,–,–
Oc1ccc(Cl)cc1,inactive,inactive,inactive,inactive,inactive,inactive,inactive,inactive,inactive,inactive,inactive,inactive,–,–,–,inactive,inactive,1.52% (inactive),–,–
